# The full list was thinned out, with hits kept by preference.
# Pf Dd2 growth = qHTS Primary assay for Inhibitors of Plasmodium falciparum Dd2 growth in vitro. P. falciparum Dd2 growth, SYBR Green, 72 h. Potency, µM (titrated, usually from 28.9 µM), actives largely listed as inhibitors. hit rate 4.3% among 120,000. AID 1347417, 2020; active = well fitted inhibition curve with a large enough effect; also: nearly all actives have a fitted effect of over 65% in size
#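 Readout: SYBR Green fluorescence, 485 nm excitation, 535 nm emission, after ~16 h lysis at 37C. Before that, Dd2-infected red cells (2.5% hematocrit) grew 72 h with compound, 29 uM top final concentration.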
# A number is an active result; . = inactive.
SMILES,Pf Dd2 growth
COc1ccc(CCNC(=O)Cc2c(C)c3cc4c(C)coc4c(C)c3oc2=O)cc1,.
CC(=O)Nc1ccc(CN2CC3(C2)C(=O)N(Cc2ccc(C)o2)C(=O)[C@@H]2C[C@@H](O)CN23)cc1,.
Cn1nc(C2CCCCC2)cc1[C@H]1CN2CC[C@H]1C[C@@H]2CNC(=O)c1ccco1,.
NC(=O)C1CCN(C(=O)c2ccc3c(c2)N(Cc2cccc(Cl)c2)C(=O)c2ccccc2S3=O)CC1 (configuration not stated),.
Cn1cc(S(=O)(=O)c2cccc(Cl)c2)c(=O)c2cc(F)c(N3CCCCC3)cc21,.
CCOc1ccccc1N1CC(c2nc3ccccc3n2CCOc2ccc(C(C)(C)C)cc2)CC1=O (configuration not stated),.
CCOC(=O)C1(Cc2ccccc2)CCCN(C(=O)c2ccccc2SC)C1 (configuration not stated),.
Cc1cccc(C)c1NC(=O)NCCc1c[nH]c2ccccc12,.
CCN(Cc1ccccc1)C(=O)c1cc2c(N3CCCC3)nc(C)cn2n1,.
CCCOc1ccc(CNC(=O)C2CCN(C(=O)c3sccc3-n3cccc3)CC2)cc1,.
CCC(C(=O)N1CCN(c2ccc(OC)cc2)CC1)n1nc(C)n2c(cc3occc32)c1=O (configuration not stated),.
Cc1ccccc1CNC(=O)CC1CCCN(c2cnn(CC3CC3)c(=O)c2)C1 (configuration not stated),.
NS(=O)(=O)c1ccc(CCNC(=O)c2nnn3c2COC(c2ccc(F)cc2)C3)cc1 (configuration not stated),.
Cc1ccc(-c2ccc3nnc(CNC(=O)c4cccc(N(C)C)c4)n3n2)cc1,.
O[C@]12CCNC[C@H]1CN(Cc1cccc(N3CCOCC3)c1)CC2,.
O=C1Nc2ccccc2CC12CCCN2Cc1cccnc1 (configuration not stated),.
CC(C)N1C(=O)C2(CCCCC2)C1C(=O)NCCCN1CCN(C)CC1 (configuration not stated),.
O=C(c1ccoc1)N1CCC(Oc2ccccc2-c2nc(C3CCOCC3)no2)C1 (configuration not stated),.
CCC1CN(C(=O)N2CCC(C(=O)NCc3cccc(F)c3)CC2)c2cc(C)ccc2O1 (configuration not stated),.
Cc1ccc2c(c1)c(=O)c(C(=O)c1ccccc1)cn2Cc1ccccc1F,13µM
CCCCN(CC)CCCNC(=O)c1cc2c(-c3ccc(OC)c(OC)c3)nn(C)c2s1,7.9µM
O=C(Nc1ccc(Cl)cc1)N1CCC(CN2CCCCCC2)CC1,.
COC(=O)c1cc2oc3ccccc3c2n1Cc1cc(C)ccc1C,.
CCNc1ncnc2sc3c(c12)CCN(C(=O)COC)C3,.
O=C([C@H]1O[C@H](CCN2CCOCC2)CC[C@@H]1O)N1CCN(c2ccc(F)cc2)CC1,.
SMILES,Pf Dd2 growth
Cc1cccc(NC(=O)CC2Nc3cccc4cccc(c34)NC2=O)c1 (configuration not stated),.
COc1cn(CC(=O)Nc2cccc(C)c2)c(CN2CCCCC2)cc1=O,.
Clc1ccc(-c2cnc3n2C[C@H](CNCc2cccnc2)OC3)cc1,.
Cn1ncc(CN2CC[C@@H](c3ccc4c(c3)OCO4)[C@H](O)C2)c1C1CC1,.
COc1ccc(-c2nccn3cc(C(=O)NCc4ccc(OC)c(OC)c4)nc23)cc1,.
Cc1cn2nnc(C(=O)NCCc3cccs3)c2c(=O)[nH]1,.
COc1cccc(COC2CN(C(=O)CCc3cccs3)CC(=O)N(Cc3ccccn3)C2)c1 (configuration not stated),.
O=C1NCCOCCN(S(=O)(=O)c2ccccc2)[C@@H]2CCCC[C@H]12,.
CN(C)C[C@H]1C[C@@H](CO)CN(C(=O)c2ccccc2-c2ccc(F)cc2)C1,.
N#Cc1ccc(S(=O)(=O)N[C@H]2[C@H](O)[C@H](O)C[C@@H]2c2ccc(C(F)(F)F)cc2)cc1,11µM
COc1ccc(C(=O)N2CCC3(CC2)CC(O)CCO3)c(C)c1 (configuration not stated),.
O=C1Nc2ccccc2O[C@H]2C[C@@H]1N(C(=O)c1ccccc1)C2,.
Cn1cc(C(=O)N2CCN(c3cccc(Cl)c3)CC2)c(=O)c2cc(S(=O)(=O)N3CCCC3)ccc21,.
CCCOc1ccc(C2c3c(oc4ccccc4c3=O)C(=O)N2c2ccc(C)cn2)cc1OCC (configuration not stated),.
Cn1c(CCC(=O)N2CCCOCC2)nc2cc(S(=O)(=O)N3CCCC3)ccc21,.
CC(C)=CCn1c(-c2ccccc2Cl)cn2cc(C(=O)NCCCO)nc2c1=O,7.94µM
NC1(Cc2cc(COc3ccccc3)on2)COC1,.
O=C1[C@@H]2C[C@@H](CN2CC2CC2)Oc2ccccc2N1Cc1ccc(OC(F)(F)F)cc1,3.98µM
CS(=O)(=O)N1CCCN(Cc2ccccn2)CCNC(=O)CC1c1ccccc1 (configuration not stated),.
COc1cccc(CN2C(=O)OC3(CCN(C(=O)Cc4ccccn4)CC3)C2(C)c2cccnc2)c1 (configuration not stated),.
COc1ccc(N2CCN(C(=O)c3oc4ccccc4c3NC(=O)c3ccccc3OC)CC2)cc1,.
CCc1cccc(-n2nnnc2N2CCN(C(=O)Nc3ccc(C)c(Cl)c3)CC2)c1,.
Cc1ccc(C(=O)CSc2nc3cc(C(=O)NC4CCCC4)ccc3c(=O)n2CC2CCCO2)c(C)c1 (configuration not stated),.
COC1CCCN(Cc2cn(-c3ccc(F)cc3)nc2-c2ccccc2Cl)C1 (configuration not stated),13µM
COc1ccc(-c2cc3ccc(O)c(CN4CCN(C)CC4)c3oc2=O)cc1OC,11µM
SMILES,Pf Dd2 growth
CN1CC2(CCCN(Cc3cc4ccccc4o3)C2)OC1=O (configuration not stated),.
COCC(=O)N(C1CCOCC1)C1CCN(C(=O)Cc2ccc(Cl)cc2)CC1,.
COc1cc(C2CC(=O)Nc3cc4c(cc32)OCCO4)cc(Br)c1OC (configuration not stated),1µM
COc1ccc(CCNC(=O)c2cc3cn(C(C)C)cc3s2)cc1OC,8.9µM
NC1(C(=O)N2CCCC(N3CCN(c4cccc(Cl)c4)CC3)C2)CC1 (configuration not stated),.
COc1cccc(N2CC(C(=O)N(C)C)NC2=O)c1 (configuration not stated),.
CC(C)NC(=O)Cn1ccn2nc(-c3ccc(F)cc3)c(CO)c2c1=O,.
CN1C(=O)CCC2(CNC(=O)C3CCCC3)CCCC=C12 (configuration not stated),.
COc1cccc2c1OCC(CN1CCC3(C1)CN(C)C(=O)O3)=C2 (configuration not stated),.
COc1ccc2cc(C(=O)N3CCC(Cc4ccc(C(=O)NC5CC5)cc4)CC3)[nH]c2c1,4.5µM
Cc1cccc(OCC(=O)Nc2c(C(=O)N3CCN(c4ccccc4)CC3)oc3ccccc23)c1,11µM
CC1=NOC2(CCN(Cc3cccnc3)C2)C1 (configuration not stated),.
CSc1ccc(-c2ccc3c(c2)C(=O)N2CCN(C(=O)CCC(=O)O)C[C@H]2C(=O)N3)cc1,.
COc1ccc(N2CCN(S(=O)(=O)c3cc(Br)cc4c3N(C(=O)C3CC3)CC4)CC2)cc1,.
